Columns and labels:
[1] = molecular target: T1, Rhodopsin kinase GRK7 (Homo sapiens) (UniProt Q8WTQ7); settings: at 10 µM
T1 sequence (whole entry): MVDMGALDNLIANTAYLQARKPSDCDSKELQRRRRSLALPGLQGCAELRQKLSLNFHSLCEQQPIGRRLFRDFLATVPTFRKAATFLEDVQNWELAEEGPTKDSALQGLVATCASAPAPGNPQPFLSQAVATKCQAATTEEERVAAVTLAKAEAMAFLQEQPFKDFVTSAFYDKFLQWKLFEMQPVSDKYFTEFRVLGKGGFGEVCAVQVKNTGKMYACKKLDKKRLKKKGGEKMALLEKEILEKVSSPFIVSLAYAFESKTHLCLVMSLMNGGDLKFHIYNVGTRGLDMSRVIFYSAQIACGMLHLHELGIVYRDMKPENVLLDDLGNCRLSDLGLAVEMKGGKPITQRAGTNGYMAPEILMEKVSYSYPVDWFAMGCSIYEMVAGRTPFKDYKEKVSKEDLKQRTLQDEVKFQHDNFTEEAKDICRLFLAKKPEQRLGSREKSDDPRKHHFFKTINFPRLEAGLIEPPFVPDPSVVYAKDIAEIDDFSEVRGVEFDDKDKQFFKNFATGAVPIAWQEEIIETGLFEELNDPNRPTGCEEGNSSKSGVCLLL

[2] = molecular target: Glycogen synthase kinase-3 alpha (Homo sapiens) (UniProt P49840); settings: at 1 µM
[3] = molecular target: Glycogen synthase kinase-3 alpha (Homo sapiens) (UniProt P49840); settings: at 10 µM
[4] = molecular target: Glycogen synthase kinase-3 beta (Homo sapiens) (UniProt P49841); settings: at 1 µM
[5] = molecular target: Glycogen synthase kinase-3 beta (Homo sapiens) (UniProt P49841); settings: at 10 µM
[6] = molecular target: Homeodomain-interacting protein kinase 2 (Homo sapiens) (UniProt Q9H2X6); settings: at 1 µM
[7] = molecular target: Homeodomain-interacting protein kinase 2 (Homo sapiens) (UniProt Q9H2X6); settings: at 10 µM
[8] = molecular target: Homeodomain-interacting protein kinase 1 (Homo sapiens) (UniProt Q86Z02); settings: at 1 µM
[9] = molecular target: Homeodomain-interacting protein kinase 1 (Homo sapiens) (UniProt Q86Z02); settings: at 10 µM
[10] = molecular target: Homeodomain-interacting protein kinase 3 (Homo sapiens) (UniProt Q9H422); settings: at 1 µM
Homeodomain-interacting protein kinase 3 (Homo sapiens), sequence (Q9H422 whole entry, looked up): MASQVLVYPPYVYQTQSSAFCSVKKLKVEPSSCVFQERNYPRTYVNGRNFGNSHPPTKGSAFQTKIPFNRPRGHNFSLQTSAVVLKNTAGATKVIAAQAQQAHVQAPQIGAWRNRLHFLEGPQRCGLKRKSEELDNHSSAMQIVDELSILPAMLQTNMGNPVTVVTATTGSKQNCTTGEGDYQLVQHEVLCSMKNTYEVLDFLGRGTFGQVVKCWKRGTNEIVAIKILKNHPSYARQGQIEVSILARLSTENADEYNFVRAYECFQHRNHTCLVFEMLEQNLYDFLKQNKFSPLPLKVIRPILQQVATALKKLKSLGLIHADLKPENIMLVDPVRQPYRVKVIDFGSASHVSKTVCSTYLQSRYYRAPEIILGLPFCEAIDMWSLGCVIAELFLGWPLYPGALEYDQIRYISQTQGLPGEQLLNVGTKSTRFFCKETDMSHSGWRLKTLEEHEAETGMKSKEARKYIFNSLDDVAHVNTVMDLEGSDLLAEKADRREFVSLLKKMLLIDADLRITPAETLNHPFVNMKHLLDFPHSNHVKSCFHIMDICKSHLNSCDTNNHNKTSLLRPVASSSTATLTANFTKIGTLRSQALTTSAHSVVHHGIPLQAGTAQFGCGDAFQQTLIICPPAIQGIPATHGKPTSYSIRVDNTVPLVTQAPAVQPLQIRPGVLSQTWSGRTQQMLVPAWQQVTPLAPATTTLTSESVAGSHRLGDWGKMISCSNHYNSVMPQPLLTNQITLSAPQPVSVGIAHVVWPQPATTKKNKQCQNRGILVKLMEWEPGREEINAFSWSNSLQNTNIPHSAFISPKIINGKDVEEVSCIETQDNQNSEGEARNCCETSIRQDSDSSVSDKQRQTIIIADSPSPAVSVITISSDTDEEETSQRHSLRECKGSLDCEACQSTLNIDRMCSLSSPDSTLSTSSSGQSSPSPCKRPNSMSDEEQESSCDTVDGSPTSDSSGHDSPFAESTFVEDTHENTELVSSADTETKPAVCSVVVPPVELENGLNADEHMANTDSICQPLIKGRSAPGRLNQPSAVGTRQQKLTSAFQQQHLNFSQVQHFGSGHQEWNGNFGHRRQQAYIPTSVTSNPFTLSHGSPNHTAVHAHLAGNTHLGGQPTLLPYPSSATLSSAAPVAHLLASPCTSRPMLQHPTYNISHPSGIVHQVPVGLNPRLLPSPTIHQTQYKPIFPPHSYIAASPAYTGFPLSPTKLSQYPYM

Glycogen synthase kinase-3 beta (Homo sapiens), sequence (P49841 whole entry, looked up): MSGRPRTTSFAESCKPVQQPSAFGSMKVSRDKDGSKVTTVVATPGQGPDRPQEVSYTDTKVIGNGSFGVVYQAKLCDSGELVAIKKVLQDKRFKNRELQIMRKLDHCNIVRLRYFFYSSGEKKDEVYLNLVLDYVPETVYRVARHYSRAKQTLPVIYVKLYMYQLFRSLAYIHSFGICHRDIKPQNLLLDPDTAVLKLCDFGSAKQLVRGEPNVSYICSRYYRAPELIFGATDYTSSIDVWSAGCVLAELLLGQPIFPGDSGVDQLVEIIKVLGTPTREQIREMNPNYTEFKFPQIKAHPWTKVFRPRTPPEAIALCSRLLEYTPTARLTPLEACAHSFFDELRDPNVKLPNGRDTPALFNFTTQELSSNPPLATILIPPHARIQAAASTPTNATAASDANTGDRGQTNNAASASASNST
Homeodomain-interacting protein kinase 1 (Homo sapiens), sequence (Q86Z02 whole entry, looked up): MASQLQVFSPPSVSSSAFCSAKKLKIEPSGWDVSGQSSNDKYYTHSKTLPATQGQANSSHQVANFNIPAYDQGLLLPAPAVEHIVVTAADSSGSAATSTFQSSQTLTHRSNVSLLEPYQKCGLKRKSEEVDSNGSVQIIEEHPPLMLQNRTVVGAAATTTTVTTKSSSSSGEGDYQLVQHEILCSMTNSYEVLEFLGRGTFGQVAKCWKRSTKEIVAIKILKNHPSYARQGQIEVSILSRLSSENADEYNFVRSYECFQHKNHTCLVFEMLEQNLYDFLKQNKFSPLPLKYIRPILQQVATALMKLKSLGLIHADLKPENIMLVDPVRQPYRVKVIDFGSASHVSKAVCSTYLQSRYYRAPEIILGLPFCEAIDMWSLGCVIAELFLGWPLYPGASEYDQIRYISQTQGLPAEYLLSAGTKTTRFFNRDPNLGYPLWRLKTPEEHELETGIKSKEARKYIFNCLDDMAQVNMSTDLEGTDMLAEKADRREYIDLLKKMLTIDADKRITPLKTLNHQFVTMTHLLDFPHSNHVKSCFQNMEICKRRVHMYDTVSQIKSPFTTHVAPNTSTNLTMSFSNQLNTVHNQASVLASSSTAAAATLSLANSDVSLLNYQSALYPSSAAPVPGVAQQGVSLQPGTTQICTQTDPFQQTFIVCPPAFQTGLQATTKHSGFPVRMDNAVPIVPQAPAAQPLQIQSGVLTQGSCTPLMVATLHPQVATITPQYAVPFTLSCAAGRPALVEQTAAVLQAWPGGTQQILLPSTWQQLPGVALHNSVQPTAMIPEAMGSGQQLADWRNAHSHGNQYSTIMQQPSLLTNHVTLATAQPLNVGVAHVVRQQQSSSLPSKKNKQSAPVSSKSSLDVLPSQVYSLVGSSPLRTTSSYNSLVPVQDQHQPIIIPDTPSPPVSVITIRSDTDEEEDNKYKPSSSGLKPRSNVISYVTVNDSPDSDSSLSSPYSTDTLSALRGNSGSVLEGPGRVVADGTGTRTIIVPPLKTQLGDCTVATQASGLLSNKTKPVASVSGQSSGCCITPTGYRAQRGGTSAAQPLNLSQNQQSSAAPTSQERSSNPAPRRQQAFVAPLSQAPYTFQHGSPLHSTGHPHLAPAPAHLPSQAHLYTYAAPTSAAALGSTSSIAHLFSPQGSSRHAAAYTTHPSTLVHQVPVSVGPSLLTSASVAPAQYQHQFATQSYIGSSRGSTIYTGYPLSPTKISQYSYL
Glycogen synthase kinase-3 alpha (Homo sapiens), sequence (P49840 2-483 limits assumed): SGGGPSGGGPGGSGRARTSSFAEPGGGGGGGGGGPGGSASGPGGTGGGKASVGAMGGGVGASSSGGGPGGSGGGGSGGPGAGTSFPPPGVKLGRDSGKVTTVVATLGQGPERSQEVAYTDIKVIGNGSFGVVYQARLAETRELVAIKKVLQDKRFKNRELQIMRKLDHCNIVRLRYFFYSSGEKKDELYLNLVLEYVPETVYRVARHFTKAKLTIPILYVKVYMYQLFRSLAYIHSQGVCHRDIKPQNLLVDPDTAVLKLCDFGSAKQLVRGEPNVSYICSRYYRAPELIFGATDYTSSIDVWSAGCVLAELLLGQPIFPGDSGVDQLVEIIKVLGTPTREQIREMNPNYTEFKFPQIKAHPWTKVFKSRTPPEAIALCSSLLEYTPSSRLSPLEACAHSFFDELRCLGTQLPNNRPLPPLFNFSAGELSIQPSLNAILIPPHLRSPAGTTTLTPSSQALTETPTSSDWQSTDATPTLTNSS
Homeodomain-interacting protein kinase 2 (Homo sapiens), sequence (Q9H2X6 whole entry, looked up): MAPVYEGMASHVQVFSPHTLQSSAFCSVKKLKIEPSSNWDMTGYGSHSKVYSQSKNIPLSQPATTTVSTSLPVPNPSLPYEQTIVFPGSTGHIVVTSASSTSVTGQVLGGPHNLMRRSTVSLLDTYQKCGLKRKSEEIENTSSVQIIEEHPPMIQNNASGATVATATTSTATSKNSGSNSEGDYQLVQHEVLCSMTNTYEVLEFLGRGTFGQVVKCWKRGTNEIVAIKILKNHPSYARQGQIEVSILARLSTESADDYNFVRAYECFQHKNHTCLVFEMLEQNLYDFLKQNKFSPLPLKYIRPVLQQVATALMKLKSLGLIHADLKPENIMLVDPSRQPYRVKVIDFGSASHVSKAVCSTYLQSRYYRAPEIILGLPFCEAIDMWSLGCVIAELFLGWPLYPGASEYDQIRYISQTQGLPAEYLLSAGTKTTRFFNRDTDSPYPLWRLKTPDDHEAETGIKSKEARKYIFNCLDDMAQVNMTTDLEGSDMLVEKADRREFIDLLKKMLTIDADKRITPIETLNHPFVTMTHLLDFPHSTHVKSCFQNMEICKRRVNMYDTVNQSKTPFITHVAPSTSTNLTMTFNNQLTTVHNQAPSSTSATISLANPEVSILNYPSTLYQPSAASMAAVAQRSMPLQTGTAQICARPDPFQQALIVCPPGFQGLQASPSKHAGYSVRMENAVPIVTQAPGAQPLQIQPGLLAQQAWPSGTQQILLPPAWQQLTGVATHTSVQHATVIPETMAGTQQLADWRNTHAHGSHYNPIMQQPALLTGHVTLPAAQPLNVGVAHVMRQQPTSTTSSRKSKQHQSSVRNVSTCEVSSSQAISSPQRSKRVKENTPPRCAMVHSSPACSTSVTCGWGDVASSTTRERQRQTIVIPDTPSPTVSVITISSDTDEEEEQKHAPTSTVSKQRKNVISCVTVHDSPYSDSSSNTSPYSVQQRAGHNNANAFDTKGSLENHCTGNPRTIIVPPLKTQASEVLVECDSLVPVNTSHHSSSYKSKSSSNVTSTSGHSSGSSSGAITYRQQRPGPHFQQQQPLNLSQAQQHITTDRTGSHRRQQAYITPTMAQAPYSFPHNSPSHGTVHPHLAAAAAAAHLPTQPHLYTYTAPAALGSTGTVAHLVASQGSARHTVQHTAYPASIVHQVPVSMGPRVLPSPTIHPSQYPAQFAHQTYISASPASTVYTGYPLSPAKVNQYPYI

SMILES | residual activity [1] [%] | residual activity [2] [%] | residual activity [3] [%] | residual activity [4] [%] | residual activity [5] [%] | residual activity [6] [%] | residual activity [7] [%] | residual activity [8] [%] | residual activity [9] [%] | residual activity [10] [%]
O=C1NC(=O)C(c2c[nH]c3ccccc23)=C1c1c[nH]c2ccccc12 | 20 | 19 | 4 | 31 | 6 | 76 | 15 |  |  | 
O=c1cc(N2CCOCC2)oc2c1ccc1ccccc12 | 87 |  | 80 | 101 | 73 | 70 | 22 | 90 | 50 | 71
O=C(NC(NC(=S)Nc1ccc(F)c([N+](=O)[O-])c1)C(Cl)(Cl)Cl)C(c1ccccc1)c1ccccc1 (stereo not given) | 98 |  | 89 |  |  | 104 | 77 | 99 | 93 | 96
NC(=O)Nc1sc(-c2ccc(F)cc2)cc1C(N)=O | 19 | 64 | 29 |  |  | 94 | 67 | 106 | 87 | 100
O=c1cc(N2CCOCC2)oc2c(-c3ccccc3)cccc12 | 81 |  |  |  |  |  |  |  |  | 
COc1cc2c(cc1OC)-c1n[nH]c(Nc3cccc(F)c3)c1C2 | 80 | 115 | 108 |  | 75 |  |  |  |  | 
O=C(c1cc2cc(O)ccc2[nH]1)c1cc2cc(O)ccc2[nH]1 | 54 |  | 26 | 59 | 20 | 83 | 28 |  |  | 76
CC(C)(C)n1nc(Cc2cccc3ccccc23)c2c(N)ncnc21 | 56 | 116 | 130 | 103 | 65 | 101 | 110 | 95 | 107 | 93
CN(C)S(=O)(=O)c1ccc2c(c1)/C(=C/c1cc3c([nH]1)CCCC3)C(=O)N2 | 78 | 97 | 94 | 112 | 94 | 97 | 90 |  |  | 99
CN([C@@H](Cc1ccc(OS(=O)(=O)c2cccc3cnccc23)cc1)C(=O)N1CCN(c2ccccc2)CC1)S(=O)(=O)c1cccc2cnccc12 | 85 |  |  |  |  |  |  |  |  | 
CCCCc1c(-c2ccc(O)cc2)[nH]c2nccnc12 | 87 | 62 | 20 | 79 | 73 |  | 62 |  |  | 
O=C1NC(=O)c2c1c1c3ccccc3[nH]c1n1cncc21 | 76 | 7 | 4 | 26 | 29 | 30 | 13 | 77 | 58 | 61
Oc1cccc(-c2nc(N3CCOCC3)c3oc4ncccc4c3n2)c1 | 94 |  | 127 |  |  | 84 | 89 |  |  | 93
CCCCc1c(-c2ccc(OC)cc2)[nH]c2nccnc12 | 92 | 46 | 41 | 52 | 71 |  | 90 |  |  | 106
CC(C)c1nn(-c2c(Cl)cccc2Cl)c2nc(Cc3ccc(OCCO)cc3)[nH]c(=O)c12 | 80 | 66 | 13 | 51 | 45 | 99 | 89 | 104 | 98 | 107
COc1cc2nccc(Oc3ccc(NC(=S)NC(=O)c4ccccc4C)cc3)c2cc1OC | 84 | 120 | 147 | 86 | 99 | 100 | 91 | 93 |  | 88
O=C(O)/C=C/c1cc(Br)c(Br)c(Br)c1Br | 95 | 93 | 51 | 125 | 106 | 83 | 27 | 93 | 53 | 94
CCCC(=O)Oc1ccc2[nH]c(C(=O)c3cc4ccccc4[nH]3)cc2c1 | 82 |  | 125 | 99 | 95 | 102 | 100 | 98 | 103 | 93
O=C1Nc2ccc(Cl)cc2/C1=C/c1cc(Cl)c(O)c(Cl)c1 | 79 | 75 | 30 | 84 | 44 | 76 | 22 | 93 | 88 | 79
Cc1cc(C)c(/C=C2\C(=O)Nc3ccccc32)[nH]1 | 60 | 106 | 124 |  |  | 80 | 39 |  |  | 
CC(C)[C@H](CO)Nc1nc(Nc2cc(N)cc(Cl)c2)c2ncn(C(C)C)c2n1 | 10 | 80 | 28 |  |  | 86 | 32 |  | 60 | 
O=S(=O)(NCCNC/C=C/c1ccc(Br)cc1)c1cccc2cnccc12 | 58 |  |  |  |  |  |  |  |  | 

SMILES | residual activity [1] [%] | residual activity [2] [%] | residual activity [3] [%] | residual activity [4] [%] | residual activity [5] [%] | residual activity [6] [%] | residual activity [7] [%] | residual activity [8] [%] | residual activity [9] [%] | residual activity [10] [%]
Nc1ncnc2c1c(-c1ccc(Oc3ccccc3)cc1)cn2C1CCCC1 | 69 | 104 | 112 | 88 |  | 96 | 75 | 86 | 98 | 86
O=C1Nc2ccccc2/C1=C\c1c(Cl)[nH]c2ccccc12 | 87 |  |  | 141 | 80 |  |  |  |  | 
O=C(CCCc1ccc(-c2ccccc2F)cc1)Nc1ccc(O)cc1 | 86 |  | 84 | 102 | 79 | 111 | 105 | 108 | 104 | 103
COc1ccc2c(c1)c(C1=C(c3c[nH]c4ccccc34)C(=O)NC1=O)cn2CCCN(C)C | 44 | 15 | -1 | 30 | 4 | 57 | 13 |  | 34 | 72
Nc1ncnc2c1cnn2-c1ccccc1 | 94 |  | 140 | 84 |  | 101 | 95 |  |  | 99
O=C1NC(=O)C(c2cn(CCCn3ccnc3)c3ccccc23)=C1Nc1ccccc1 | 22 | 14 | 1 | 14 | 3 |  |  |  |  | 
O=C(Nc1nc2ccccc2n1CCN1CCOCC1)c1cccc([N+](=O)[O-])c1 | 79 | 113 | 116 |  |  |  |  |  |  | 
Cn1c2ccccc2c2c3c(c4c5ccccc5n(CCC#N)c4c21)CNC3=O | 34 | 20 | 19 | 15 | 26 | 20 | 11 |  |  | 
O=C(c1ccccc1)c1ccc(N2CCOCC2)cc1O | 95 | 91 | 121 | 96 | 87 | 97 | 94 | 98 | 97 | 87
Nc1nc(Nc2ccc(S(N)(=O)=O)cc2)nn1C(=O)c1c(F)cccc1F | 6 | 11 | 4 | 23 | 3 | 48 | 6 | 75 | 18 | 
CSc1nc(-c2ccc(F)cc2)c(-c2ccnc(NC(C)c3ccccc3)c2)[nH]1 (stereo not given) |  |  | 96 |  |  |  | 86 |  | 97 | 
O=C1NC(=O)C(c2cn(CCCO)c3ncccc23)=C1c1cnccn1 |  | 6 | 3 | 34 | 10 | 56 | 52 | 93 | 93 | 
CC(C)(C)c1nc2c3ccc(F)cc3c3c(=O)[nH]ccc3c2[nH]1 |  |  |  |  |  | 65 | 21 |  | 98 | 79
c1ccc(-c2cnc(Nc3ccc(OCCN4CCCC4)cc3)s2)cc1 |  | 109 | 133 |  |  | 67 | 19 |  |  | 78
CCOC(=O)c1c(C)[nH]c(/C=C2\C(=O)Nc3ccccc32)c1C |  |  | 129 | 99 | 80 |  |  |  |  | 
COc1cc2nccc(Oc3ccc(NC(=O)Nc4cc(C)on4)c(Cl)c3)c2cc1OC |  | 107 | 123 |  |  |  |  | 96 | 106 | 
NCCNc1ncc(C(N)=O)c(Nc2cccc(C(F)(F)F)c2)n1 |  |  |  |  | 26 |  |  |  |  | 
O=C1C(Cl)=C(N2C(=O)CCC2=O)C(=O)c2ccccc21 | 90 |  |  | 120 | 93 | 102 | 92 |  | 89 | 93
O=C1Cc2c([nH]c3ccc(Br)cc23)-c2ccccc2N1 |  |  |  | 8 | 7 | 98 | 64 |  | 90 | 
N#C/C(=C\c1ccc(O)c(O)c1)C(=O)NCc1ccccc1 |  |  |  |  |  | 101 |  |  |  | 
COc1ccc(Cl)cc1NC(=O)Nc1cc(C)nc2ccccc12 | 88 |  |  |  |  | 98 | 87 | 97 |  | 99
O=S(=O)(c1cccc2cnccc12)N1CCCNCC1 |  |  |  | 136 |  |  |  |  |  | 

SMILES | residual activity [1] [%] | residual activity [2] [%] | residual activity [3] [%] | residual activity [4] [%] | residual activity [5] [%] | residual activity [6] [%] | residual activity [7] [%] | residual activity [8] [%] | residual activity [9] [%] | residual activity [10] [%]
CC(C)N(CCC(=O)c1ccc2ccccc2c1)Cc1ccccc1 |  |  | 135 |  |  |  |  |  |  | 86
CCN1/C(=C/C(C)=O)Sc2ccc(OC)cc21 |  |  | 34 |  | 63 |  |  |  |  | 82
O=c1cc(N2CCNCC2)oc2c(-c3ccccc3)cccc12 | 84 |  |  | 78 | 84 | 97 | 90 | 101 | 96 | 90
N#Cc1c(NC(=O)c2cccc3ccccc23)sc2c1CCCC2 |  | 84 | 80 |  | 100 |  |  |  |  | 99
NC(=O)c1cccc(-c2cc(Nc3ccc(OC(F)(F)F)cc3)ncn2)c1 |  | 98 | 82 |  | 64 |  |  |  |  | 
Nc1ncnc2[nH]nc(Nc3ccc(F)cc3)c12 |  | 98 | 90 | 100 | 93 | 100 | 92 | 108 | 96 | 
O=C(Nc1ccc(Cl)cc1)c1ccccc1NCc1ccncc1 |  | 118 | 130 |  |  |  |  |  |  | 
N#C/C(=C1/Nc2ccccc2S1)c1ccnc(NCCc2cccnc2)n1 |  | 1 | -1 | 8 | 1 | 47 | 6 |  |  | 88
COc1ccc(COc2ccc(Cc3cnc(N)nc3N)cc2OC)cc1 |  | 120 | 119 |  | 80 |  |  |  |  | 
Nc1n[nH]c2nc3ccccc3nc12 |  | 81 | 50 | 100 | 80 | 98 | 59 |  | 87 | 
COc1ccc(CNC(=O)Nc2ncc([N+](=O)[O-])s2)cc1 |  |  |  | 28 | 14 |  |  |  |  | 
COc1cc2ncnc(Nc3cccc(Cl)c3)c2cc1OC |  | 101 | 121 |  |  |  |  |  |  | 110
Cn1sc(=O)n(Cc2ccccc2)c1=O | 77 |  |  |  |  | 94 | 94 |  |  | 
NC(=O)c1ccc(-c2nc(-c3ccc4c(c3)OCCO4)c(-c3ccccn3)[nH]2)cc1 |  |  |  | 117 | 98 |  |  |  |  | 
COc1ccc(-c2cnc3c(-c4ccsc4)cnn3c2)cc1 |  |  |  | 87 | 88 | 93 | 95 |  |  | 
Nc1nccc(-c2c(-c3ccc(F)cc3)ncn2C2CCNCC2)n1 |  |  |  |  | 64 |  | 62 |  | 82 | 
O=C1Cc2c([nH]c3ccc([N+](=O)[O-])cc23)-c2ccccc2N1 |  | 1 | 2 | -1 | 3 |  |  | 109 | 100 | 
CCN(CC)CCNC(=O)c1c(C)[nH]c(/C=C2\C(=O)Nc3ccc(Cl)cc32)c1C | 9 |  |  |  |  | 6 | 1 | 32 | 4 | 9
Fc1ccc(-c2nc3n(c2-c2ccncc2)CCS3)cc1 |  | 88 | 88 |  |  |  | 91 |  |  | 
O=c1c(-c2ccc(F)cc2)c(-c2ccncc2)[nH]n1-c1ccc(Cl)cc1 |  |  | 69 | 102 | 56 |  | 99 |  |  | 

Source: ChEMBL document CHEMBL2218924, “A broad activity screen in support of a chemogenomic map for kinase signalling research and drug discovery” (Biochem J, 2013)
